This is a sample that favours compounds with a hit; in the whole collection about 27% have one here.
CYP2C19 inh – blockers of cytochrome P450 2C19 activity – biochemical, luminescence, ADME assay, primary screen; P33261; CYP2C19 Supersomes, luciferin-H EGE luminescence, 30 min; inhibition, % at 5 µM; 21% of 96,000 active;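 active = CYP2C19 inhibition above a set limit at 5 µM in the primary screen, cut at about 50% in these data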;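 note: plate controls were negative control wells for no effect and 2.5 mM tranylcypromine positive control for full effect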
Cav32 inh – Cav3.2 calcium influx blockers – cell-based, Fluo-4 calcium fluorescence, FDSS, MLSMR library, primary screen; Voltage-dependent T-type calcium channel subunit alpha-1H (Homo sapiens), O95180; Cav3.2-expressing cells; hits give low values; B-score at 10 µM; 4% of 100,000 active;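 active = single-dose well whose peak fluorescence ratio is a statistical outlier from its plate by either plate-standardised score or position-corrected B-score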
Target sequence (O95180 whole entry, looked up): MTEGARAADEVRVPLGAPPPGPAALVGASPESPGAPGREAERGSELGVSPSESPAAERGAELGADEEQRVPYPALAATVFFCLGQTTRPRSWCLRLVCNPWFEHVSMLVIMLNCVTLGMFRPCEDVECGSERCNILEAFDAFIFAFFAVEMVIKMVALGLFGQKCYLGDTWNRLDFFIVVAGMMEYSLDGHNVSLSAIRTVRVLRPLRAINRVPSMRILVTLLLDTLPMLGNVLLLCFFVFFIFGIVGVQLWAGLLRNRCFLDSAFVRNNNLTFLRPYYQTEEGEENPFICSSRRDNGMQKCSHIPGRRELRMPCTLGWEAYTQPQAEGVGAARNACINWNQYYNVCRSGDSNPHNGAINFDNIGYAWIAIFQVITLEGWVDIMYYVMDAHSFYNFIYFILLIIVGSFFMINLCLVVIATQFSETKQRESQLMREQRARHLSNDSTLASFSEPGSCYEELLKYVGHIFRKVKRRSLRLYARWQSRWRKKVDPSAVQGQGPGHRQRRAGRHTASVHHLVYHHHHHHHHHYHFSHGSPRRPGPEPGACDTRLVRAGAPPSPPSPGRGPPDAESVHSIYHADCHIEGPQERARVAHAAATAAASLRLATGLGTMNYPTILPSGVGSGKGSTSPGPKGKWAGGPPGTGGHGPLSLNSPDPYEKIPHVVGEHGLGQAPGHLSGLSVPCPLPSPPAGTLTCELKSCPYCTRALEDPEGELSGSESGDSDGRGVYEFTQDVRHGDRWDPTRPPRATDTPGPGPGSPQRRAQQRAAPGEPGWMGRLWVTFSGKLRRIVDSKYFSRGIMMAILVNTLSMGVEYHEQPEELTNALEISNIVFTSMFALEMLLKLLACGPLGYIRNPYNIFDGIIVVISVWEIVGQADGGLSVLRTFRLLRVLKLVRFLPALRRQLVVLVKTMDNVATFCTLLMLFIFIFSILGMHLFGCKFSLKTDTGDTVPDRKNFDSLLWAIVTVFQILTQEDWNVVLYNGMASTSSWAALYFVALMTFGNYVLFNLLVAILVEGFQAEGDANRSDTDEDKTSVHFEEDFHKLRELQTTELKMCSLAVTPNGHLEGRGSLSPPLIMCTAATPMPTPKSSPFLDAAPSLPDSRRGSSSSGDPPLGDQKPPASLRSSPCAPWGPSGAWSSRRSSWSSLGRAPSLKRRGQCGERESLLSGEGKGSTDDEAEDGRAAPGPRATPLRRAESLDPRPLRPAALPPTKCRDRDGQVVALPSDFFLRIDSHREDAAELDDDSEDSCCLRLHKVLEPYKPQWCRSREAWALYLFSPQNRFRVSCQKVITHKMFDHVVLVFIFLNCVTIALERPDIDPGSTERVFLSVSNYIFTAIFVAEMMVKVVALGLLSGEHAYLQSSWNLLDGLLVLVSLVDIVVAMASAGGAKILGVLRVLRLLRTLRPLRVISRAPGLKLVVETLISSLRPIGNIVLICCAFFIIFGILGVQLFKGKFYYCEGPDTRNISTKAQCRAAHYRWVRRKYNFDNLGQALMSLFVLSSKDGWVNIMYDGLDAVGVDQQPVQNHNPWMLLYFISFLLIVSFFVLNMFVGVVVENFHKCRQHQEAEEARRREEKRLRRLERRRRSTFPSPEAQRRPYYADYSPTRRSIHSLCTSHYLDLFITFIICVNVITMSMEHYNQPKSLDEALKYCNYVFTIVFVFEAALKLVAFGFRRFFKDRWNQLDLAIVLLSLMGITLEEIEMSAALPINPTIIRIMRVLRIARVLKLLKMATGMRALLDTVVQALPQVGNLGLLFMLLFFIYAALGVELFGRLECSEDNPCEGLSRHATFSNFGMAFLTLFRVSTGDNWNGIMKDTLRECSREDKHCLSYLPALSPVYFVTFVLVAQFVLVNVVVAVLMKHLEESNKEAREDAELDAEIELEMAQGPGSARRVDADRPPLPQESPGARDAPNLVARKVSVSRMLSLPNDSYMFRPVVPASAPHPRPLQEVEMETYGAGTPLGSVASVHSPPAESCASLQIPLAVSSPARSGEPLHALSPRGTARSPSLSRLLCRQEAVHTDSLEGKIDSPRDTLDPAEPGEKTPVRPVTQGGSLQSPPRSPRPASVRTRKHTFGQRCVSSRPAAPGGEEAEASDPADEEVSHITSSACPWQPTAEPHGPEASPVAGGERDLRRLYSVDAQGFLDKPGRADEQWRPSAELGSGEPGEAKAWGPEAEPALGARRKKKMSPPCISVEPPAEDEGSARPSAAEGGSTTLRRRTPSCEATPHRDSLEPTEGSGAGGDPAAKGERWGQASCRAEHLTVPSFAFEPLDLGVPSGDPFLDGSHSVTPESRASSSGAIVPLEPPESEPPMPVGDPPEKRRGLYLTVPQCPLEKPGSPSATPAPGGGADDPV
CYP2C9 activ – human CYP2C9 activators, primary screen, biochemical, luminescence; activation factor at 5 µM; AID 1024, 2008; 1.4% of 96,000 active; recombinant CYP2C9, luciferin-H conversion; hits give high values; factor 1 = untreated enzyme, 0 = blocked;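 active = activation factor of 2 or more for CYP2C9 at a 5 µM dose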;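 note: 0 = sulfaphenazole-blocked wells and 1 = vehicle-only wells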
CYP2C9 inh – blockers of cytochrome P450 2C9 activity – biochemical, luminescence, ADME assay, primary screen. P11712. CYP2C9 Supersomes, luciferin-H conversion. inhibition, % at 5 µM. 20% of 96,000 active. AID 777, 2007;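 active = blocking of liver enzyme CYP2C9 beyond about 50% at 5 µM, limit read from the data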
CYP2C19 act – human CYP2C19 activators, primary screen, biochemical, luminescence; Cytochrome P450 2C19 (Homo sapiens), P33261; recombinant CYP2C19, luciferin-H EGE luminescence; hits give high values; 0 = fully inhibited enzyme, 1 = untreated enzyme; activation factor at 5 µM; 96,000 tested, under 10 active;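 active = activation factor of at least 2 at 5 µM in the primary screen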;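 note: 0 = wells with 2.5 mM tranylcypromine and 1 = vehicle-only wells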
An asterisk follows results filed as active.

Results for COc1ccc(N(C(=O)c2cccc(OC)c2OC)C2C=CS(=O)(=O)C2)c(OC)c1 (configuration not stated) ?
CYP2C19 inh: -8; Cav32 inh: 0.17; CYP2C9 activ: 1.1; CYP2C9 inh: -14; CYP2C19 act: 1.1

What do the screens show for `CC(=O)c1ccc(NC(=O)CSc2nnc(Cn3c(=O)sc4ccccc43)n2C)cc1`?
Cav32 inh: 0.2

What do the screens show for `CC(C)NS(=O)(=O)c1ccc(OCC(=O)NCc2ccc3c(c2)OCO3)c(Cl)c1`?
CYP2C19 inh: 97*; Cav32 inh: -2.8; CYP2C9 activ: 0.1; CYP2C9 inh: 94*; CYP2C19 act: 0

How did CS(=O)(=O)N1CCN(C(=O)c2cc(-c3ccccc3)nc3ccccc23)CC1 do in these assays?
CYP2C19 inh: 45; Cav32 inh: 0.0012; CYP2C9 activ: 0.7; CYP2C9 inh: 30; CYP2C19 act: 0.6

How did O=C(O)C1(P(=O)(c2ccccc2)c2ccccc2)CCC1 do in these assays?
CYP2C19 inh: -3; Cav32 inh: 0.34; CYP2C9 activ: 1; CYP2C9 inh: 1; CYP2C19 act: 1

How did Fc1ccccc1CSc1ncn[nH]1 do in these assays?
Cav32 inh: 0.86

Results for CC1CC(NC(=O)C2(C)CC2(Cl)Cl)CC(C)(C)C1 (configuration not stated) ?
CYP2C19 inh: 7; Cav32 inh: -1.3; CYP2C9 activ: 1; CYP2C9 inh: 4; CYP2C19 act: 0.9

How did CSc1nc2c(c(=O)[nH]1)C(c1ccncc1)C(C(=O)OC(C)C)=C(C)N2 (configuration not stated) do in these assays?
CYP2C19 inh: 89*; Cav32 inh: 0.42; CYP2C9 activ: 0.5; CYP2C9 inh: 47; CYP2C19 act: 0.1

What do the screens show for `COc1ccc(/C(C)=C2\SC(=S)N(CCC(=O)O)C2=O)cc1`?
CYP2C19 inh: -4; Cav32 inh: -1.1; CYP2C9 activ: 0.9; CYP2C9 inh: 9; CYP2C19 act: 1

What do the screens show for `CCOC(=O)c1c(C)c(-c2ccccc2)n(CC(=O)NCCC(C)C)c1C`?
CYP2C19 inh: 18; Cav32 inh: -1.8; CYP2C9 activ: 0.5; CYP2C9 inh: 46; CYP2C19 act: 0.8

How did Cc1cc2cc(C)c3nnc(SCC(=O)N4CCc5ccccc54)n3c2cc1C do in these assays?
CYP2C19 inh: -6; Cav32 inh: -0.0047; CYP2C9 activ: 1; CYP2C9 inh: -3; CYP2C19 act: 1.1

Results for O=CN1CCN(C(=O)c2ccccc2F)CC1 ?
CYP2C19 inh: 0; Cav32 inh: 0.99; CYP2C9 activ: 1.2; CYP2C9 inh: -19; CYP2C19 act: 1

Results for O=C(CN1C(=O)c2ccccc2C1=O)NCC1CCCO1 (configuration not stated) ?
CYP2C19 inh: -18; Cav32 inh: -0.27; CYP2C9 activ: 1.1; CYP2C9 inh: -12; CYP2C19 act: 1.2

Results for CC(C)CCn1nnnc1C(c1ccc(F)cc1)N1CCN(C(=O)c2ccco2)CC1 (configuration not stated) ?
CYP2C19 inh: 63*; Cav32 inh: 0.62; CYP2C9 activ: 0; CYP2C9 inh: 96*; CYP2C19 act: 0.4

How did CCOc1ccc(-c2nnn(CCC(=O)O)n2)cc1OC do in these assays?
CYP2C19 inh: 0; Cav32 inh: -0.44; CYP2C9 activ: 1; CYP2C9 inh: 5; CYP2C19 act: 1

Results for COc1ccc(C)cc1S(=O)(=O)Nc1ccc(F)cc1 ?
CYP2C19 inh: 88*; Cav32 inh: -0.87; CYP2C9 activ: 0.3; CYP2C9 inh: 72*; CYP2C19 act: 0.1

What do the screens show for `COc1ccc(C)cc1NC(=O)C1CCN(S(=O)(=O)c2cccc3cccnc23)CC1`?
CYP2C19 inh: -7; Cav32 inh: -0.29; CYP2C9 activ: 2.7*; CYP2C9 inh: -174; CYP2C19 act: 1.1

What do the screens show for `CCOC(=O)C1=C(C)OC(N)=C(C#N)C1c1ccsc1` (configuration not stated)?
CYP2C19 inh: 63*; Cav32 inh: -0.27; CYP2C9 activ: 0.8; CYP2C9 inh: 21; CYP2C19 act: 0.4

Results for Cc1nnc(SCC(=O)NCCN2C(=O)CSC2=O)s1 ?
CYP2C19 inh: -1; Cav32 inh: 0.21; CYP2C9 activ: 1.1; CYP2C9 inh: -6; CYP2C19 act: 1

What do the screens show for `Cc1ccc(S(=O)(=O)N2CCOCC2)cc1NC(=O)COC(=O)CSc1ccc(Br)cc1C`?
CYP2C19 inh: 41; Cav32 inh: -0.12; CYP2C9 activ: 1.3; CYP2C9 inh: -35; CYP2C19 act: 0.6

What do the screens show for `CC(NCc1ccc(N(C)C)cc1)C1CC2CCC1C2` (configuration not stated)?
CYP2C19 inh: 86*; Cav32 inh: 1.1; CYP2C9 activ: 0.9; CYP2C9 inh: 7; CYP2C19 act: 0.1

Results for c1ccc(-c2onc3cc4c(cc23)OCCO4)cc1 ?
CYP2C19 inh: 50*; Cav32 inh: -1.4; CYP2C9 activ: 0.5; CYP2C9 inh: 54*; CYP2C19 act: 0.5

How did CCOC(=O)C1CCN(c2nc3ccccc3nc2C(C#N)C(=O)OC(C)C)CC1 (configuration not stated) do in these assays?
CYP2C19 inh: 92*; Cav32 inh: -2.3; CYP2C9 activ: 0.8; CYP2C9 inh: 17; CYP2C19 act: 0.1

Results for CCC(=O)c1ccc(OCc2ccc(C(=O)OC)o2)c(OC)c1 ?
CYP2C19 inh: 40; Cav32 inh: -0.24; CYP2C9 activ: 0.4; CYP2C9 inh: 56*; CYP2C19 act: 0.6

What do the screens show for `O/N=C1/CCSc2ccccc21`?
CYP2C19 inh: -3; Cav32 inh: 0.32; CYP2C9 activ: 1.1; CYP2C9 inh: -9; CYP2C19 act: 1

What do the screens show for `c1ccc(-c2oc3ncnc(NCCCn4ccnc4)c3c2-c2ccccc2)cc1`?
CYP2C19 inh: 98*; Cav32 inh: -1.3; CYP2C9 activ: 0; CYP2C9 inh: 99*; CYP2C19 act: 0

What do the screens show for `O=C(OC(C(=O)NCc1ccc2c(c1)OCO2)c1ccc(Cl)cc1)c1ccco1` (configuration not stated)?
CYP2C19 inh: 85*; Cav32 inh: -3.7; CYP2C9 activ: 0; CYP2C9 inh: 98*; CYP2C19 act: 0.2

How did CCN1CCN(C(CNC(=O)c2ccc3c(c2)OCO3)c2cccnc2)CC1 (configuration not stated) do in these assays?
CYP2C19 inh: -21; Cav32 inh: -0.47; CYP2C9 activ: 1; CYP2C9 inh: 3; CYP2C19 act: 1.2

Results for COc1ccccc1C(=O)Nc1ccc2c(c1)OCCO2 ?
CYP2C19 inh: 11; Cav32 inh: -0.76; CYP2C9 activ: 2.1*; CYP2C9 inh: -108; CYP2C19 act: 0.9

Results for Cc1cc(=O)[nH]c(SCC(=O)c2ccccc2)c1C#N ?
CYP2C19 inh: 46; Cav32 inh: -1.5; CYP2C9 activ: 0.1; CYP2C9 inh: 85*; CYP2C19 act: 0.5

Bioassay records: PubChem, several laboratories
